Results on 14 compounds are retold here after PubChem BioAssay.

By inhibition is commonly meant the relative decrease from the control value, in per cent.

A short description of assay [1]: inhibitors of TNFa-induced NFkB p65 translocation, primary screen, imaging, HUVEC, MLSMR starter and 10KST1 sets (AID 438;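 active = inhibition above 20% together with a positive visual image hit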;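 note: compound added about 3h40 before a 20 min TNFalpha stimulation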;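 for inhibition: signal is the nuclear over cytoplasmic p65 intensity ratio per well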). Particulars: HUVEC TNFa-induced p65 nuclear translocation; cell count: measured here: nuclei count (cytotoxicity indicator), at 2.08 µM; inhibition: at 2 µM, stronger effect = higher value, 0% TNFa-plus-vehicle, 100% no-TNFa wells.
A short description of assay [2]: inhibitors of mutant huntingtin aggregation, primary screen, imaging, exon1htt(103Q)mCFP cells, high-content imaging (AID 483;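 active = visual image review flags a hit and inhibition of aggregation exceeds 20%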;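 note: compound exposure lasted 3 days before fixation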;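 for nuclei count: percent of the per-plate median nuclei count of sample wells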). Particulars: exon1htt(103Q)mCFP cell line, aggregate imaging, at 2 µM; inhibition of aggregation: stronger effect = higher value; nuclei count: measured here: cell count, toxicity.
Assay [3] in a line: inhibitors of E-selectin induction by TNFa, primary screen, imaging, HUVEC, immunofluorescence, MLSMR starter and 10KST1 sets (AID 487).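 For inhibition: signal is fraction of cell area covered by stained E-selectin grains.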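 For nuclei count: 100% = median nuclei count of all wells on the same plate.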 Particulars: HUVEC TNFalpha-induced E-selectin immunofluorescence imaging, at 2 µM; inhibition: stronger effect = higher value; nuclei count: measured here: cell number, toxicity.
Assay [4] concerns the target Voltage-gated potassium channel subunit beta-2 (Rattus norvegicus) (UniProt P62483). Nature of the assay: KvBeta enzyme negative modulators, primary screen, biochemical, NADPH fluorescence (AID 622;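 active = fluorescence slope higher than the sample average by over 3 SD, cut at about -0.22 in these data, passing the limit was not always enough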;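 note: slope of raw intensity against log time taken from 70 to 1610 s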). The conditions noted are these: recombinant KvBeta, 4-cyanobenzaldehyde reduction, at 10 µM, stronger effect = higher value.
Assay [5] shares this target. Put plainly: KvBeta positive modulators, primary screen, biochemical, NADPH fluorescence (AID 623;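 active = NADPH fluorescence slope more negative than the mean of all samples by about 3 SD, 99.7% confidence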;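 note: fluorescence intensity change per second fitted from 20 to 320 s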). Particulars: Recombinant KvBeta, NADPH fluorescence decrease slope, 10 min; at 10 µM; stronger effect = lower value.
The target of assay [6] is Alpha-2C adrenergic receptor (Homo sapiens) (UniProt P18825). Nature of the assay: modulators of alpha2C/GIRK thallium flux, primary screen, cell-based, HEK293 alpha2C/GIRK1/2 (AID 624;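 active = fluorescence slope after compound addition differing from the mean of all screened samples at 99.7% confidence, in either direction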;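 note: slope of fluorescence ratio to pre-addition baseline per second over 15 to 24 s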). The conditions noted are these: thallium flux BTC fluorescence, at 10 µM, actives lie on both sides.
Assay [7] is described as follows: inhibitors of Sendai virus-induced IRF3 signaling, primary screen, TLR/RLR signaling modifier project, cell-based, Sendai virus stimulus, luciferase, 10K MLSCN set (AID 602276;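 active = inhibition at or above 50% at 10 µM; inactive = inhibition below 50%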;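 note: firefly luciferase from ISG56 promoter only with Renilla not read in this screen; 0% = Sendai virus plus DMSO and 100% = medium plus DMSO without virus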). Particulars: HEK293 RL24 IRF3 luciferase reporter, at 10 µM, stronger effect = higher value. A general note: A reporter such as luciferase makes a cellular process visible.
Assay [8] in a line: inhibitors of poly I:C-induced TLR3 signaling, primary screen, cell-based, poly I:C stimulus, luciferase, 10K MLSCN set (AID 602277;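 active = inhibition of the reporter signal at or above 50%; inactive = inhibition below 50%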). The conditions noted are these: HEK293-TLR3 RL24 IRF3 luciferase reporter, at 10 µM, stronger effect = higher value.

Activity calls are given as the source filed them.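 Rule for the calls, unless noted: active = visually confirmed hit in the image check and inhibition above 20%; inconclusive = visually confirmed hit but inhibition not above 20%; inactive = no visual hit in the image check.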

Chain of Alpha-2C adrenergic receptor (Homo sapiens) (P18825 whole entry, looked up): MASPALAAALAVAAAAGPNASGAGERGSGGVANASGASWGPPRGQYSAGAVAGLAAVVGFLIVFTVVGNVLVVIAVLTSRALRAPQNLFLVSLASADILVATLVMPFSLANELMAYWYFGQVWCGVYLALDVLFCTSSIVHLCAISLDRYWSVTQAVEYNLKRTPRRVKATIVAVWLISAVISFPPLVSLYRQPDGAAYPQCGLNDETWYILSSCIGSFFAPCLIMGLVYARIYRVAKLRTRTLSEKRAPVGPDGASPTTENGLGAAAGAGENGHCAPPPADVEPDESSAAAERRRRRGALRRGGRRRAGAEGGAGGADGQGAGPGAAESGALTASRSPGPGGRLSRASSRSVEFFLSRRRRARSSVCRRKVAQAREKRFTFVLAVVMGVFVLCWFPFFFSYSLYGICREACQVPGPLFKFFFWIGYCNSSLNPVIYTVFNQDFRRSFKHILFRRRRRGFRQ
Chain of Voltage-gated potassium channel subunit beta-2 (Rattus norvegicus) (P62483 whole entry, looked up): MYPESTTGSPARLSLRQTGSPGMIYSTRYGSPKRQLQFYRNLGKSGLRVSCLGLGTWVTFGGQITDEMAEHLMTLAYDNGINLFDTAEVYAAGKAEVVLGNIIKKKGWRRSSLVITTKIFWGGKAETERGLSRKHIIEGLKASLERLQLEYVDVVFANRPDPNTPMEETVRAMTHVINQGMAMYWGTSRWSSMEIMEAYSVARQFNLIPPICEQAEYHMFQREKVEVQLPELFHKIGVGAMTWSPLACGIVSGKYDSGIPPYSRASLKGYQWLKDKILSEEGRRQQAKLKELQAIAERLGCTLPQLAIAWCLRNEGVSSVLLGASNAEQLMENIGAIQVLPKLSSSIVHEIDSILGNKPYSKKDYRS

On to `Cc1ccc(-n2nnnc2SCC(=O)c2cc(C)n(-c3cc(C)on3)c2C)cc1`, for which the cell count in assay [1] came to 844. For the same compound, the inhibition is -12.4% (inactive) in assay [1], -36.4% (inactive) in assay [3], 12.6% (inactive) in assay [7] and 18.7% (inactive) in assay [8]. The inhibition of aggregation in assay [2] was -7.8% (inactive). The nuclei count in assay [2] was 101%; in assay [3], 106%. For the same compound, the fluorescence slope in assay [4] is -0.595 (inactive). The NADPH fluorescence slope in assay [5] is 8.7e-07 (inactive). Besides, the slope in assay [6] is 0.00585 (inactive).
As for `CCOC(=O)c1c(C)[nH]c(C(=O)COC(=O)c2ccc(F)c(S(=O)(=O)N3CCOCC3)c2)c1C`, the cell count in assay [1] was found to be 376. For the same compound, the inhibition is 4.8% (inactive) in assay [1], -27.2% (inactive) in assay [3], 5.38% (inactive) in assay [7] and 13.3% (inactive) in assay [8]. For the same compound, the inhibition of aggregation in assay [2] is -173% (inactive). For the same compound, the nuclei count turned out to be 6.6% in assay [2] and 105% in assay [3]. In addition, the fluorescence slope in assay [4] is -0.6 (inactive). Moreover, the NADPH fluorescence slope in assay [5] was -5.1e-05 (inactive). The slope in assay [6] is 0.00426 (inactive).
Regarding `CCc1nnc(NC(=O)C2CCCN2S(=O)(=O)c2ccc(C)cc2)s1` (centres undefined), the cell count in assay [1] stood at 445. In addition, the inhibition in assay [1] was -8.4% (inactive); in assay [3] it was 25.4% (inactive); in assay [7] it was 2.82% (inactive); in assay [8], 15.9% (inactive). The inhibition of aggregation in assay [2] is 24.1% (inactive). Besides, the nuclei count in assay [2] turned out to be 60.3%; in assay [3], 123%. Besides, the fluorescence slope in assay [4] is -0.41 (inactive). Besides, the NADPH fluorescence slope in assay [5] is 1.6e-05 (inactive). Also, in assay [6], the slope is 0.00581 (inactive).
Turning to `CC1(CC(=O)O)C(=O)N=C2C=CC=CN21` (centres undefined), the cell count in assay [1] is 489. For the same compound, the inhibition is -10.7% (inactive) in assay [1], 12.8% (inactive) in assay [3], 19.8% (inactive) in assay [7] and 22.1% (inactive) in assay [8]. For the same compound, in assay [2], the inhibition of aggregation was 17.4% (inactive). In addition, the figures for the nuclei count in assay [2] and in assay [3] were 77.5% and 97.8%, respectively. Further, in assay [4], the fluorescence slope was -0.318 (inactive). Also, the NADPH fluorescence slope in assay [5] is 2.3e-05 (inactive). Also, the slope in assay [6] is 0.0089 (inactive).
In the case of `Cn1c(=O)c2c(nc(CN3CCN(Cc4ccccc4)CC3)n2Cc2cccc(Cl)c2)n(C)c1=O`, the cell count in assay [1] was 488. The inhibition was -13.1% (inactive) in assay [1], 10.1% (inactive) in assay [3], 15.9% (inactive) in assay [7] and 48.7% (inactive) in assay [8]. Further, the inhibition of aggregation in assay [2] is 6.5% (inactive). In addition, the nuclei count was 100% in assay [2] and 98% in assay [3]. Also, the fluorescence slope in assay [4] was -0.562 (inactive). In assay [5], the NADPH fluorescence slope is -5.1e-05 (inactive). For the same compound, the slope in assay [6] is 0.00606 (inactive).
As to `CCOc1ccc(C2CC(=O)NC3=C2C(=O)CCC3)cc1Cl` (centres undefined), the cell count in assay [1] stood at 481. In addition, the inhibition was 10% (inactive) in assay [1], -1.1% (inactive) in assay [3], 5.45% (inactive) in assay [7] and 13.2% (inactive) in assay [8]. Further, the inhibition of aggregation in assay [2] was 5.5% (inactive). For the same compound, the nuclei count in assay [2] is 106%; in assay [3], 110%. Besides, the fluorescence slope in assay [4] was -0.407 (inactive). The NADPH fluorescence slope in assay [5] is -3.2e-05 (inactive). The slope in assay [6] was 0.00268 (inactive).
With `Cc1ccccc1-n1nc(C)c2cc(C(=O)NCc3cccnc3)sc21`, the cell count in assay [1] amounted to 374. The inhibition in assay [1] is -1.1% (inactive); in assay [3] it was -51.5% (inactive); in assay [7] it was 10.7% (inactive); in assay [8], 44.3% (inactive). The inhibition of aggregation in assay [2] is -18.9% (inactive). The nuclei count in assay [2] is 116%; in assay [3], 113%. Besides, the fluorescence slope in assay [4] was -0.493 (inactive). Also, in assay [5], the NADPH fluorescence slope was -6.5e-05 (inactive). Moreover, the slope in assay [6] was 0.0199 (active).
As to `O=C(CSc1ncccn1)NCc1ccccc1`, the cell count in assay [1] was 362. Also, the inhibition is 2.5% (inactive) in assay [1], 36.4% (inactive) in assay [3], -29.7% (inactive) in assay [7] and -47.8% (inactive) in assay [8]. Besides, the inhibition of aggregation in assay [2] is 12.3% (inactive). The nuclei count amounted to 103% in assay [2] and 120% in assay [3]. Also, the fluorescence slope in assay [4] is -0.531 (inactive). Also, the NADPH fluorescence slope in assay [5] is 3.2e-05 (inactive). Besides, in assay [6], the slope is 0.00529 (inactive).
As for `COc1ccc(C(=O)N2CCCc3ccccc32)cc1`, the cell count in assay [1] is 433. In addition, the inhibition is 2.5% (inactive) in assay [1], 4.7% (inactive) in assay [3], 7.26% (inactive) in assay [7] and 5.78% (inactive) in assay [8]. Besides, in assay [2], the inhibition of aggregation was -1.4% (inactive). The nuclei count in assay [2] was 107%; in assay [3] it was 110%. Besides, in assay [4], the fluorescence slope was -0.519 (inactive). The NADPH fluorescence slope in assay [5] is -8e-05 (inactive). Besides, in assay [6], the slope was 0.00477 (inactive).
Take `O=C(c1ccccc1-c1ccccc1)N1CCN(c2ccccn2)CC1`: the cell count in assay [1] was 384. Also, the inhibition in assay [1] was 7.8% (inactive); in assay [3], -93.4% (inactive); in assay [7], 43.1% (inactive); in assay [8], 26.8% (inactive). Besides, in assay [2], the inhibition of aggregation is -81.8% (inactive). Moreover, the nuclei count was determined as 17.3% in assay [2] and 102% in assay [3]. For the same compound, the fluorescence slope in assay [4] is -0.5 (inactive). For the same compound, the NADPH fluorescence slope in assay [5] is -3.6e-05 (inactive). Further, the slope in assay [6] is 0.00494 (inactive).
With `COC(=O)C1=C(C)OC(N)=C(C#N)C1c1c(C)nn(-c2ccccc2)c1Cl` (centres undefined), the cell count in assay [1] was determined as 798. Also, the inhibition in assay [1] was 3.8% (inactive); in assay [3], -33.5% (inactive); in assay [7], -88.9% (inactive); in assay [8], -11.8% (inactive). In addition, the inhibition of aggregation in assay [2] is 12.3% (inactive). Moreover, the values for the nuclei count in assay [2] and in assay [3] were 107% and 126%, respectively. Moreover, the fluorescence slope in assay [4] was -0.524 (inactive). Also, in assay [5], the NADPH fluorescence slope was 1e-05 (inactive). In addition, in assay [6], the slope is 0.00643 (inactive).
With `CNC(=O)c1nnn(Cc2ccccc2)c1NC(C)=O`, the cell count in assay [1] came to 539. Further, the inhibition in assay [1] was -14.7% (inactive); in assay [3], -73.3% (inactive); in assay [7] it was -13% (inactive); in assay [8], -3.44% (inactive). The inhibition of aggregation in assay [2] is -9.5% (inactive). Further, the results for the nuclei count in assay [2] and in assay [3] were 102% and 92.3%, respectively. Further, the fluorescence slope in assay [4] was -0.601 (inactive). In addition, the NADPH fluorescence slope in assay [5] is 4e-05 (inactive). For the same compound, in assay [6], the slope was 0.00612 (inactive).
Take `CC(CCc1ccco1)NC(=O)Cn1ncc2c1-c1ccccc1OC2` (centres undefined): the cell count in assay [1] came to 762. In addition, the inhibition in assay [1] is -3.2% (inactive); in assay [3] it was 0.8% (inactive); in assay [7] it was -1.38% (inactive); in assay [8], 11.2% (inactive). The inhibition of aggregation in assay [2] was -17.9% (inactive). Moreover, the nuclei count in assay [2] was determined as 126%; in assay [3], 120%. For the same compound, the fluorescence slope in assay [4] was -0.539 (inactive). The NADPH fluorescence slope in assay [5] was -1.5e-05 (inactive). In addition, the slope in assay [6] is 0.00662 (inactive).
On to `Cc1cc(=O)n(C)c(=O)n1CCCNc1ccccc1`, for which the cell count in assay [1] is 489. Also, the inhibition is -13.1% (inactive) in assay [1], -19.5% (inactive) in assay [3], -2.79% (inactive) in assay [7] and 6.15% (inactive) in assay [8]. Also, the inhibition of aggregation in assay [2] was -3% (inactive). The nuclei count came out at 126% in assay [2] and 113% in assay [3]. The fluorescence slope in assay [4] is -0.333 (inactive). Besides, the NADPH fluorescence slope in assay [5] is -3.7e-05 (inactive). Besides, in assay [6], the slope is 0.00566 (inactive).
